In PubChem BioAssay (Tox21):
Records with an inconclusive call do not appear. Activity calls are given as the source filed them. The call rests on the fitted dose curve; in most records, active means well fitted cell-killing curve with a large enough effect in the repeat runs; inconclusive means weak or mixed curves, or effect the other way; inactive means flat fitted curve, though single readings scatter.

experiment: qHTS assay to identify small molecule agonists of the androgen receptor (AR) signaling pathway in the presence of an antagonist - cell viability counter screen (AID 1259379); settings: MDA-kb2 viability, CellTiter-Fluor, 16 h; series mostly up to 92.4 µM; activity change, negative = cytotoxicity: at the top concentration; further: nearly all actives have a fitted effect of over 25% in size
Source text: National Center for Advancing Translational Sciences [NCATS]
NIH Chemical Genomics Center [NCGC]
U.S. Environmental Protection Agency [EPA]
National Institutes of Environmental Health Sciences [NIEHS]
National Toxicology Program [NTP]
U.S. Food and Drug Administration [FDA]
Androgen receptor (AR) is an important member of nuclear receptor family. Its signaling plays a critical role in AR-dependent prostate cancer and other androgen related diseases. Considerable attention has been given in the past decades to develop methods to study and screen for the environmental chemicals that have the potential to interfere with metabolic homeostasis, reproduction, developmental and behavioral functions. Therefore AR binding assay for screening against androgen agonists and antagonists can be used to identify potential endocrine disruptors.
MDA-kb2 cells (from ATCC, deposited by Wilson et al.) are human breast carcinoma cells that were stably transfected with a luciferase reporter gene under control of the MMTV promoter that contains response elements for both androgen receptor (AR) and glucocorticoid receptor (GR). This particular screening for measuring luciferase reporter gene activity using MDA-kb2 cells against Tox21 10K library compounds is a confirmation study on agonist mode screening in the presence of AR-antagonist compound (Nilutamide) at 3.0uM final concentration. The cytotoxicity of the compounds was tested in parallel by measuring the cell viability using CellTiter-Fluor assay system (Promega, Madison, WI) in the same wells.
Tox21 Assay Protocol Summary:
MDA-kb2 cells (cells cultured without CO2) were dispensed at 3,000 cells/well in 4uL of culture medium into white wall/solid-bottom 1536-well plates (Corning Life Sciences, Corning, NY) using a Multidrop Combi (Thermo Fisher Scientific Inc., Waltham, MA) dispenser. The assay plates were incubated at 37C and 0% CO2 for 5hr. One uL of 3.0uM (final concentration) Nilutamide or assay buffer was added using two separate tips of Flying Reagent Dispenser (FRD, Aurora Discovery, San Diego, CA). Then 23nL of compounds dissolved in DMSO at 15 concentrations and positive controls were transferred to the assay plates using a Pintool station (Wako, San Diego, CA). The assay plates were incubated at 37C and 0% CO2 for 16 hr. After 15hr incubation at 37C, 1uL/well CellTiter-Fluor reagent (Promega Corporation) was added to each well of the assay plates using FRD. After 1hr incubation at 37C and 0% CO2, the fluorescence signal was measured using a ViewLux plate reader (PerkinElmer, Shelton, CT).
On the % scale 0 is the no-effect control and ±100 the full control effect; potency means the concentration at half of the fitted maximal effect.

SMILES | activity change, negative = cytotoxicity | Potency
C=C(C)CCO | -0.961% (inactive) | –
O=C(N[C@H](CO)[C@H](O)c1ccc([N+](=O)[O-])cc1)C(Cl)Cl | -0.462% (inactive) | –
CCOC(=O)[C@H](C)O | 1.09% (inactive) | –
CCCCCCCCc1ccc(Nc2ccc(CCCCCCCC)cc2)cc1 | 2.77% [at 42.5 µM] (inactive) | –
CC1(C)[C@H]2CC[C@]1(C)C(=O)C2 | 1.84% (inactive) | –
O=C(Nc1ccccc1)c1cc(Cl)ccc1O | – | 13.7 µM (active)
CCc1cccc(C)c1N(C(=O)C(=O)O)C(C)COC (stereo not given) | -2.33% (inactive) | –
C=CC(=O)OCC(Br)CBr (stereo not given) | -11% (inactive) | –
O=C1c2ccccc2C(=O)c2c(Cl)cccc21 | 0.0831% [at 42.5 µM] (inactive) | –
CO[Si](OC)(c1ccccc1)c1ccccc1 | 1.54% (inactive) | –
O=C(c1ccccc1)c1ccc(Cl)cc1 | -2.71% (inactive) | –
c1ccc(-c2ccccc2-c2ccccc2)cc1 | 0.606% (inactive) | –
CC(c1cc(C(C)(C)C)cc(C(C)(C)C)c1O)c1cc(C(C)(C)C)cc(C(C)(C)C)c1O | -2.37% (inactive) | –
c1ccc2occc2c1 | -3.89% (inactive) | –
CCCCCN=C(N)N/N=C/c1c[nH]c2ccc(OC)cc12 | – | 13.3 µM (active)
CCNc1nc(NC(C)(C)C)nc(OC)n1 | -1.17% (inactive) | –
O=C1CCCCCCCCCCCCCC1 | 2.08% (inactive) | –
O=C1CCC(=O)N1 | 0.933% (inactive) | –
Clc1cccc(Cl)n1 | -0.145% (inactive) | –
O=C(CCCCCCCCc1cccnc1)N1CCC(C=C(c2ccccc2)c2ccccc2)CC1 | – | 61.1 µM (active)

SMILES | activity change, negative = cytotoxicity | Potency
CC(C)(c1ccc(Oc2ccc(N)cc2)cc1)c1ccc(Oc2ccc(N)cc2)cc1 | – | 54.5 µM (active)
C/C(=N\[Si](C)(C)C)O[Si](C)(C)C | 3.47% (inactive) | –
Clc1ccc2c(Cl)ccnc2c1 | -0.187% (inactive) | –
c1ccc(-c2ccc(C(c3ccccc3)n3ccnc3)cc2)cc1 (stereo not given) | -6.81% [at 42.5 µM] (inactive) | –
CCCC(=O)c1cc(O)c(O)cc1O | – | 54.5 µM (active)
Cc1ccc(S(=O)(=O)C(I)I)cc1 | – | 68.6 µM (active)
C=C1CC[C@H]2O[C@]2(C)CC[C@@H]2[C@@H]1CC2(C)C | -2.62% (inactive) | –
COCCC(=O)OC | -3.35% (inactive) | –
[Cl][Dy]([Cl])[Cl] | -6.71% (inactive) | –
Oc1ccc2c(c1)CCC2 | 2.26% (inactive) | –
CC(C)(C)c1cc(CCC(=O)OCCSCCOC(=O)CCc2cc(C(C)(C)C)c(O)c(C(C)(C)C)c2)cc(C(C)(C)C)c1O | 0.38% [at 42.5 µM] (inactive) | –
COc1cc(OC)nc(NC(=O)NS(=O)(=O)Nc2ccccc2C(=O)N(C)C)n1 | 2.74% (inactive) | –
c1ccc(-c2nc3ccccc3[nH]2)cc1 | -10.4% (inactive) | –
SC1CCCCC1 | -0.809% (inactive) | –
CC/C(=C(/c1ccc(O)cc1)c1ccc(OCCN(C)C)cc1)c1ccccc1 | – | 40.3 µM (active)
O=C1OC2(c3ccccc31)c1ccc(O)c(Br)c1Oc1c2ccc(O)c1Br | – | 61.1 µM (active)
COC(=O)c1ccc([N+](=O)[O-])cc1 | -1.39% (inactive) | –
CC1(C)[C@H](C(=O)OCc2cccc(Oc3ccccc3)c2)[C@@H]1C=C(Cl)Cl | 3.36% (inactive) | –
CCn1c2ccccc2c2ccccc21 | 0.336% (inactive) | –
O[Si](c1ccccc1)(c1ccccc1)c1ccccc1 | -11.9% (inactive) | –
